# The supplement of paper PMC12494721
# Counter-ions that a name gives are not always drawn.
# Key:
# Conditions in all cases: incubation time: 27 h, anaerobic, 37 °C;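 for the amine columns active = adjusted P below 0.05 in both replicates with a change the same way and a mean fold change under 0.8 or over 1.25; inactive = the rest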
# [1] = system: Clostridium sporogenes DSM 1664; experiment: growth (OD595) fold change vs plate DMSO controls (fold change (ratio)); higher = more growth
# In short: (§1)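 The reported measure is growth: the fold change against the median of DMSO controls on the plate. Absorbance at 595 nm from anaerobic 96-well mGAM cultures grown for 27 h at 37 °C was blank-subtracted, corrected for background with 20 µM compound solutions in water, and converted to OD with a calibration factor of 5. Fold changes above 1.5 appear as NA, and values are the mean of 2 biological replicates.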
# Escherichia coli IAI1 [2] = experiment: as above
# In short: as §1
# [3] = system: Klebsiella aerogenes DSM 30053; experiment: as above
# In short: as §1
# [4] = system: Ruminococcus gnavus DSM 108212; experiment: as above
# In short: as §1
# [5] = system: Klebsiella aerogenes DSM 30053; experiment: fold change of Histamine concentration vs plate DMSO controls (fold change (ratio)); higher = more amine produced, active = hit call of the paper (significant change in both replicates, either direction)
# In short: (§2)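 Extracts of whole anaerobic mGAM cultures were analysed for amines by LC–triple-quadrupole MS with dynamic MRM and external calibration curves, with drift corrected within batch. Four gut strains were grown at 37 °C for 27 h in 80 µL wells with compounds at 20 µM final, sweeteners at 50 µM final. Each value expresses fold change over plate DMSO controls. The average of 2 biological replicates is shown.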
# [6] = system: Clostridium sporogenes DSM 1664; experiment: fold change of Tryptamine concentration vs plate DMSO controls (fold change (ratio)); higher = more amine produced, active = hit call of the paper (significant change in both replicates, either direction)
# In short: as §2
# [7] = system: Ruminococcus gnavus DSM 108212; experiment: as above
# In short: as §2
# Escherichia coli IAI1 [8] = experiment: fold change of Putrescine concentration vs plate DMSO controls (fold change (ratio)); higher = more amine produced, active = hit call of the paper (significant change in both replicates, either direction)
# In short: as §2
# [9] = system: Klebsiella aerogenes DSM 30053; experiment: as above
# In short: as §2
# Escherichia coli IAI1 [10] = experiment: fold change of Cadaverine concentration vs plate DMSO controls (fold change (ratio)); higher = more amine produced, active = hit call of the paper (significant change in both replicates, either direction)
# In short: as §2
# [11] = system: Klebsiella aerogenes DSM 30053; experiment: as above
# In short: as §2
# [12] = system: Ruminococcus gnavus DSM 108212; experiment: fold change of 2-Phenylethylamine concentration vs plate DMSO controls (fold change (ratio)); higher = more amine produced, active = hit call of the paper (significant change in both replicates, either direction)
# In short: as §2
Structure (SMILES),growth [1],growth (Escherichia coli IAI1 [2]),growth [3],growth [4],fold change of Histamine concentration [5],fold change of Tryptamine concentration [6],fold change of Tryptamine concentration [7],fold change of Putrescine concentration (Escherichia coli IAI1 [8]),fold change of Putrescine concentration [9],fold change of Cadaverine concentration (Escherichia coli IAI1 [10]),fold change of Cadaverine concentration [11],fold change of 2-Phenylethylamine concentration [12]
CCN(CC)CCNC(=O)c1cc(Cl)c(N)cc1OC [Metoclopramide monohydrochloride] (20 µM),1.08,1.01,1,1.13,1.03 (inactive),0.988 (inactive),1.02 (inactive),0.875 (inactive),1.03 (inactive),0.826 (inactive),0.998 (inactive),1 (inactive)
CCCN1CCCC[C@H]1C(=O)Nc1c(C)cccc1C [Ropivacaine hydrochloride] (20 µM),1.02,0.971,0.964,0.779,1.13 (inactive),1.13 (inactive),1.02 (inactive),0.946 (inactive),1.04 (inactive),1.03 (inactive),0.961 (inactive),1.01 (inactive)
CC(C)(C)C(=O)C(Oc1ccc(Cl)cc1)n1ccnc1 (stereo not drawn) [Climbazole] (20 µM),1.22,1.05,1.07,0.922,0.96 (inactive),1.04 (inactive),0.979 (inactive),1.04 (inactive),1.02 (inactive),0.968 (inactive),1.01 (inactive),1.03 (inactive)
O=C1Nc2ccccc2C1(c1ccc(O)cc1)c1ccc(O)cc1 [Oxyphenisatin] (20 µM),1.19,1.05,1,0.994,1.03 (inactive),0.982 (inactive),0.935 (inactive),1.04 (inactive),1 (inactive),1.01 (inactive),0.999 (inactive),0.89 (inactive)
COc1cc2ncnc(Nc3ccc(F)c(Cl)c3)c2cc1OCCCN1CCOCC1 [Gefitinib] (20 µM),1.1,1.04,0.991,1.18,0.983 (inactive),1.06 (inactive),0.993 (inactive),1.14 (inactive),0.997 (inactive),1.02 (inactive),1.02 (inactive),1.1 (inactive)
O=c1[nH]c(=O)n([C@H]2C[C@H](O)[C@@H](CO)O2)cc1F [Floxuridine] (20 µM),0.467,0.882,0.907,1.41,0.675 (active),0.514 (inactive),0.748 (active),0.593 (active),0.903 (inactive),0.889 (inactive),1.02 (inactive),0.884 (inactive)
CC(=O)O[C@]1(C(C)=O)CC[C@H]2[C@@H]3C=C(C)C4=CC(=O)CC[C@]4(C)[C@H]3CC[C@@]21C [Megestrol acetate] (20 µM),1.03,1.1,0.998,1.07,0.981 (inactive),1.05 (inactive),1.04 (inactive),1.2 (inactive),0.971 (inactive),0.982 (inactive),1.01 (inactive),1.04 (inactive)
CNC[C@H](O)[C@@H](O)[C@H](O)[C@H](O)CO [Meglumine] (20 µM),0.956,1.07,1.05,0.994,0.883 (inactive),1.04 (inactive),1.02 (inactive),1.25 (inactive),0.979 (inactive),0.99 (inactive),1.06 (inactive),0.998 (inactive)
CC(=O)OCC1=C(C(=O)O)N2C(=O)[C@@H](NC(=O)Cc3cccs3)[C@H]2SC1 [Cephalothin sodium salt] (20 µM),0,1.29,1.11,0.125,1.1 (inactive),0.0346 (active),0.0635 (active),1.17 (inactive),1.02 (inactive),1.62 (inactive),1.01 (inactive),0.0703 (active)
CC1CNc2c(cccc2S(=O)(=O)N[C@@H](CCCNC(=N)N)C(=O)N2CC[C@@H](C)C[C@@H]2C(=O)O)C1 (stereo partly drawn) [Argatroban] (20 µM),1.12,0.953,1.16,0.732,0.986 (inactive),0.976 (inactive),0.987 (inactive),0.978 (inactive),1.04 (inactive),1.01 (inactive),1 (inactive),0.937 (inactive)
COC(=O)[C@H]1[C@H]2C[C@@H]3c4[nH]c5cc(OC)ccc5c4CCN3C[C@H]2C[C@@H](OC(=O)c2cc(OC)c(OC)c(OC)c2)[C@@H]1OC [Reserpine] (20 µM),1.21,0.987,1.02,1.01,0.943 (inactive),1.07 (inactive),1.04 (inactive),0.935 (inactive),0.983 (inactive),0.966 (inactive),1.01 (inactive),1.07 (inactive)
C#CCN(C)CCCOc1ccc(Cl)cc1Cl [Clorgyline hydrochloride] (20 µM),1.02,0.993,0.95,0.97,1.04 (inactive),0.96 (inactive),0.971 (inactive),0.968 (inactive),0.984 (inactive),0.983 (inactive),0.991 (inactive),0.974 (inactive)
Cc1cc2cc3c(C)cc(=O)oc3c(C)c2o1 [Trioxsalen] (20 µM),1.03,1.14,0.991,1.02,1.08 (inactive),0.974 (inactive),0.966 (inactive),1.13 (inactive),0.997 (inactive),1.03 (inactive),0.985 (inactive),0.936 (inactive)
CCOC(=O)n1ccn(C)c1=S [Carbimazole] (20 µM),0.973,1.11,0.979,1.08,1.04 (inactive),0.937 (inactive),1.01 (inactive),1.09 (inactive),1.03 (inactive),0.98 (inactive),1 (inactive),1.01 (inactive)
O=C(O)c1ccccc1Nc1cc(Cl)ccc1C(=O)O [Lobenzarit disodium] (20 µM),0.929,1,1.02,1.08,1.02 (inactive),1.07 (inactive),0.976 (inactive),0.987 (inactive),0.994 (inactive),0.932 (inactive),1 (inactive),1.01 (inactive)
NS(=O)(=O)c1cc2c(cc1C(F)(F)F)NCNS2(=O)=O [Hydroflumethiazide] (20 µM),0.947,1.05,0.989,0.941,0.965 (inactive),0.92 (inactive),0.987 (inactive),1.06 (inactive),1.01 (inactive),1 (inactive),1.01 (inactive),0.935 (inactive)
O=c1[nH]c(=O)n([C@H]2C[C@H](O)[C@@H](CO)O2)cc1/C=C/Br [Brivudine] (20 µM),1.08,1.06,1.02,1.06,0.978 (inactive),1.03 (inactive),1.04 (inactive),0.968 (inactive),1 (inactive),0.982 (inactive),1 (inactive),1.08 (inactive)
CC(=O)OCC(=O)[C@@]1(OC(C)=O)[C@@H](C)C[C@H]2[C@@H]3C[C@H](F)C4=CC(=O)C=C[C@]4(C)[C@@]3(F)[C@@H](O)C[C@@]21C [Diflorasone Diacetate] (20 µM),1.05,0.996,0.978,0.993,1.03 (inactive),1.03 (inactive),1.01 (inactive),0.969 (inactive),1.01 (inactive),1.02 (inactive),0.989 (inactive),0.978 (inactive)
c1cnc(N2CCN(Cc3ccc4c(c3)OCO4)CC2)nc1 [Piribedil] (20 µM),0.986,1,1.07,0.998,0.934 (inactive),1.18 (inactive),1.02 (inactive),1.03 (inactive),0.971 (inactive),0.962 (inactive),0.996 (inactive),0.991 (inactive)
CC(C)[C@H]1CC[C@H](C(=O)N[C@H](Cc2ccccc2)C(=O)O)CC1 [Nateglinide] (20 µM),1.11,1.22,1.02,0.903,1.01 (inactive),0.94 (inactive),1.02 (inactive),1.2 (inactive),1 (inactive),0.984 (inactive),1 (inactive),1.05 (inactive)
O=C1CC2(CCCC2)CC(=O)N1CCCCN1CCN(c2ncccn2)CC1 [Buspirone hydrochloride] (20 µM),0.958,1.07,0.968,0.992,1.09 (inactive),1.05 (inactive),1.05 (inactive),1.02 (inactive),1.01 (inactive),1.05 (inactive),0.99 (inactive),1.05 (inactive)
Cc1cn[nH]c1 [Fomepizole] (20 µM),0.879,0.987,0.971,1.15,1.03 (inactive),1.03 (inactive),1.01 (inactive),0.999 (inactive),0.995 (inactive),1.02 (inactive),0.986 (inactive),0.988 (inactive)
CO[C@@]12[C@H](COC(N)=O)C3=C(C(=O)C(C)=C(N)C3=O)N1C[C@@H]1N[C@@H]12 [Mitomycin C] (20 µM),0.678,0.0414,0.824,0.291,1.15 (inactive),0.394 (active),0.153 (active),0.663 (inactive),0.968 (inactive),0.306 (active),0.995 (inactive),0.15 (active)
CC1c2cccc(O)c2C(O)=C2C(=O)C3(O)C(O)=C(C(N)=O)C(=O)C(N(C)C)C3C(O)C21 (stereo not drawn) [Doxycycline hydrochloride] (20 µM),0.0027,0.0209,0.241,0.613,0.459 (inactive),0.0313 (active),0.225 (active),0.219 (active),0.659 (active),0.412 (active),0.724 (active),0.288 (active)
